The list is a sample of the results.
aSyn 5UTR act: Activators working through SNCA 5'UTR binding (MLPCN) | alpha-synuclein 5'UTR reporter, activators screen | activity score, % (tested at 7.5 µM), hits read low | actives 7.1% (n = 300,000); in the data active = activity score below about -60%
The depositor's hits bear a star.

SMILES | aSyn 5UTR act
CCC1CCCCN1CCCNC(=O)Cn1c2ccccc2c2nc(=O)cc(C)n21 (stereo not drawn) | -139*
c1ccc(COc2ccc(OCCCCN3CCCCC3)cc2)cc1 | -82*
Nc1ccc(CCc2nc3ccccc3o2)cc1 | -126*
Cc1cccc(-c2nc3cc(NC(=O)C4CCCO4)ccc3o2)c1 (stereo not drawn) | 72
CC(=O)Nc1cccc(-c2cn3ccc(C)cc3n2)c1 | -107*
Nc1c(-c2cccs2)cnn1-c1nc(-c2ccc(F)cc2)cs1 | -124*
O=C(Nc1ccc(-c2nc3ccc(NC(=O)c4cccs4)cc3[nH]2)cc1)c1cccs1 | 122
CC(C)NC(=O)c1ccccc1NC(=O)/C=C/c1cccc([N+](=O)[O-])c1 | 63
Cc1cccc(-n2ncc3c(NC4CCCCC4)ncnc32)c1 | -90*
CSc1cccc(NC(=O)c2ccccn2)c1 | -103*
CCN1CCN(Cc2ccc(NC(=O)c3cc(NC(=O)C(=O)c4c[nH]c5ccccc45)cc(OC)c3)cc2C(F)(F)F)CC1 | 117
Cc1ccc(NC(=O)CNCc2cccs2)cc1Br | -85*
O=C(COc1ccccc1)NCCSCc1ccccc1Cl | -64*
COc1cc(/C=C2/SC(=S)N(Cc3ccccc3)C2=O)ccc1O | -67*
Cc1ccc(OC(=O)COc2ccccc2)c(-n2nc3ccccc3n2)c1 | -178*
Cc1ccc(N=Cc2ccc(O)cc2O)cc1F | -84*
CCOc1ccc(-c2csc3nc[nH]c(=O)c23)cc1 | -154*
O=C1c2ccccc2S(=O)(=O)c2cc(N3CCOCC3)ccc21 | 76
Nc1ccc2nc(-c3ccc(Cl)cc3)[nH]c2c1 | -176*
O=C(c1ccc(-c2ccccc2)cc1)N1CCCC1 | -88*
CSc1ccccc1NC(=O)c1ccc(CN2CCOCC2)cc1 | -97*
CCOc1ccc(NC(=O)Nc2cccnc2)cc1 | -141*
CC(=O)Nc1cccc(OCC(=O)Nc2ccccc2)c1 | -114*
COC(=O)c1c(-c2ccc(Br)cc2)noc1N | -65*
COc1ccc2c(c1OC)C(=O)N(c1cccc(C)c1)C2 | -114*
SMILES | aSyn 5UTR act
CC(C)C(=O)Nc1ccc(-c2csc(-c3ccccc3)n2)cc1 | -205*
Fc1cccc(NCc2cn3ccccc3n2)c1 | -97*
O=[N+]([O-])/C=C\c1ccc(N2CCCC2)c(F)c1 | -142*
O=C(Nn1c(SCc2cccc([N+](=O)[O-])c2)nc2ccccc2c1=O)c1ccccc1 | -145*
COc1cccc(NC(=S)Nc2ccc(Br)cc2Cl)c1 | -93*
COCCNc1nnc(SC(C)C(=O)Nc2ccc(-c3nc4ccc(C)cc4s3)cc2)s1 (stereo not drawn) | -79*
O=[N+]([O-])c1ccc(Cc2nnc(-c3ccccc3Cl)o2)cc1 | -172*
CCOC(=O)c1ccc(N/C=C/C(=O)C(C)(C)C)cc1 | -137*
Cc1nc(N)sc1N=Nc1ccccc1C(F)(F)F | -184*
Cc1ccc(OCc2ccc(C(=O)N3CCOCC3)cc2)cc1C | -66*
CCCNC(=O)c1ccc(N2CCC3(CC2)CC(c2ccccc2)=NO3)c(NC(=O)c2ccccc2)c1 | 59
NC(N)=Nc1nc(C2COc3ccccc3O2)cs1 (stereo not drawn) | -64*
Cc1ccc(NC(=O)c2ccc([N+](=O)[O-])o2)c(C)c1 | -74*
Cn1ncc(Oc2ccc([N+](=O)[O-])cc2)c(Cl)c1=O | -66*
CC(=O)Nc1ccc(N=C(C2=C(O)c3ccccc3C2=O)c2ccccc2)cc1 | -64*
Cc1ccc(Nc2nc(N)nc(CSCCO)n2)cc1 | -112*
N=c1n(Cc2ccccc2)c2ccccc2n1CC(O)COc1ccc(Cl)cc1Cl (stereo not drawn) | 90
O=C(CSc1nc2ccccc2o1)Nc1nc(-c2ccccc2)cs1 | -111*
O=C(NCC1CC1(Cl)Cl)Nc1ccc(Cl)c(Cl)c1 (stereo not drawn) | -156*
CC(=O)c1cccc(Nc2c3c(nc4ccccc24)CCC3)c1 | 75
NNc1nc(-c2ccccc2)nc2sc3c(c12)CCCC3 | -65*
CCN1CCc2c(sc(NC(=O)c3ccc4ccccc4c3)c2C(N)=O)C1 | -194*
O=C(Cc1ccccn1)c1ccc(F)cc1 | -64*
CCOC(=O)C1CCN(C(=O)/C=C/c2ccc3c(c2)OCO3)CC1 | -74*
Cc1ccc(-n2c(C)cc(C(=O)COC(=O)c3ccc[nH]c3=O)c2C)cc1 | -122*
SMILES | aSyn 5UTR act
CC(C)C(=O)NC(=S)Nc1sc2c(c1C(N)=O)CCCC2 | -121*
N/C(=N\OC(=O)CC1CCCCC1)c1cccc(Br)c1 | -84*
O=C(/C=C/c1ccc(Cl)cc1Cl)Nc1cccc(S(=O)(=O)NC2=NCCCCC2)c1 | -67*
c1ccc(-n2nnc(-c3cccnc3)n2)cc1 | -162*
Nc1nc(-c2cc(O)ccc2[N+](=O)[O-])cc(-c2ccccc2)c1[N+](=O)[O-] | -120*
Cc1ccc2nc(N/C(=N/S(=O)(=O)c3ccc(F)cc3)c3ccccc3)sc2c1 | -107*
CCOc1cccc(/C=N/Nc2ccc(S(=O)(=O)N(CC)CC)cn2)c1O | 88
O=C(N/N=C/c1ccccc1F)c1csc2c1CCCC2 | -235*
CCOc1cc(/C=N/Nc2cc(C)nc(-n3nc(C)cc3C)n2)ccc1O | 68
CC(C)(C)C(=O)NC(=S)Nc1sc2c(c1C#N)CCCCC2 | -106*
CC(C)C[C@@H](CSc1ccccc1)N1CCN(CC(C)C)CCC1=O | -175*
CC(C)(C)S(=O)(=O)c1cnc(-c2ccc(Cl)cc2)nc1N | -114*
CCS(=O)(=O)NCCc1csc(-c2ccccc2)n1 | -63*
O=C(NC1CC1)c1cc2cc3ccccc3nc2s1 | -152*
N/C(=N\OC(=O)c1ccc2ccccc2c1)c1ccc(Br)cc1 | -103*
Cc1cc2c(ccc3c2no[n+]3[O-])nn1 | -100*
O=C(N/N=C/c1cccs1)c1c[nH]c2ccccc12 | -158*
CCn1nc(C(=O)Nc2ccc(C)c(C)c2)c(Cl)c1Cl | -91*
Cc1cccc2c(C(=O)N3CCN(c4ccccc4)CC3)cc(-c3ccncc3)nc12 | 94
O=C(NC1CCCC1)c1cc(-c2ccc(Cl)c(Cl)c2)on1 | -151*
Cc1cc(-c2nc3ncccc3o2)ccc1NC(=S)NC(=O)c1ccco1 | -67*
COc1ccc(-n2cc(-c3ccccc3)nc2SC)cc1 | -121*
COc1cccc(NC(=O)Nc2ccc(Br)cn2)c1 | -192*
CC(=O)c1cccc(NC(=O)CSc2ccc(-c3ccc4c(c3)OCO4)nn2)c1 | -87*
COc1ccc(/C=C/C(=O)NC(=S)Nc2ccccn2)cc1 | -94*
SMILES | aSyn 5UTR act
O=c1c(/C=C(\O)c2ccc(F)cc2)nc2ccccc2n1-c1ccccc1 | -130*
Cc1cc(C)n(C(=O)c2cc3sccc3[nH]2)n1 | -82*
CCN(CC)CCn1c(NC(=O)c2ccc(C)cc2)nc2ccccc21 | -65*
COC(=O)c1ccc(NC(=O)Nc2ccccc2F)cc1 | -95*
COc1ccc2c(c1)CC/C2=N\OC(=O)c1ccccc1C | -136*
Cc1ccc(C(CC(=O)c2ccco2)SCCO)cc1 (stereo not drawn) | -90*
Cc1ccccc1/C(N)=N/OC(=O)/C=C/c1ccccc1 | -178*
COc1ccccc1C(=O)NNC(=S)NC(=O)c1sc2ccccc2c1Cl | -138*
O=C(CSc1nnc(-c2ccccc2O)o1)N1CCOCC1 | -69*
O=C(OCC(=O)c1c[nH]c2ccccc12)c1ccco1 | -102*
O=C(Oc1c(CN2CCOCC2)cc(Cl)c2cccnc12)c1ccccc1Cl | 105
CCOC(=O)c1c(CSc2ccc(CC)cc2)oc2ccc(O)c(CN(C)C)c12 | 66
COc1ccccc1N1CCN(/N=C/c2cccc(Cl)c2)CC1 | -196*
Cc1nn(-c2ccccc2Cl)c(Cl)c1/C=N/Nc1cccc(C(=O)O)c1 | 103
